The values below come from PubChem BioAssay.

Calls of active or inactive are those of the source. The rule behind the calls is not given here.

This assay concerns Aerobactin synthetase IucA (Klebsiella pneumoniae, hypervirulent). Put plainly: biochemical IucA inhibition screen of LOPAC library by absorbance (AID 1346212).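 Note: 100% = no compound wells and 0% = no enzyme wells.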 The note with it: IucA enzyme assay, absorbance (OD) readout; hits give low values;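 tested at 8 µM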.
As a reminder, the remaining activity is the signal under treatment as a percentage of the control signal. On to `Cc1nc2sccn2c(=O)c1CCN1CCC(=C(c2ccc(F)cc2)c2ccc(F)cc2)CC1`, for which the remaining activity was 99.1% (inactive).
In the case of `Cc1nc(N=Nc2cc(S(=O)(=O)O)c3cc([N+](=O)[O-])cc(S(=O)(=O)O)c3c2)c(COP(=O)(O)O)c(C=O)c1O` it was 118% (inactive); in that of `OC1(c2ccc(Cl)cc2)CCN(Cc2c[nH]c3ccccc23)CC1`, 112% (inactive).
Consider `O=C1N=c2cc(Cl)c(Cl)cc2=NC1=O`, for which the remaining activity was 110% (inactive).
With `N[C@@H](CCC(=O)N[C@@H](CSN=O)C(=O)NCC(=O)O)C(=O)O` the figure was 119% (inactive); with `CC(=O)N[C@H](C(=O)O)C(C)(C)SN=O`, 117% (inactive).
In the case of `COc1ccccc1N1CCN(CCN(C(=O)c2ccc(I)cc2)c2ccccn2)CC1` it was 122% (inactive).
With `N[C@H](CO)C(=O)O` the figure was 106% (inactive); with `CN1CC[C@]2(CCN3CCc4c(oc5ccccc45)[C@@H]3C2)N(C)C1=O`, 109% (inactive); with `NC(=O)C1=CN(C2OC(COP(=O)(O)OP(=O)(O)OC[C@H]3O[C@@H](n4cnc5c(N)ncnc54)C(OP(=O)(O)O)[C@H]3O)C(O)C2O)C=CC1` (stereo not given in full), 112% (inactive).
As for `N[C@H](C(=O)O)[C@H]1C[C@@H]1C(=O)O`, the remaining activity was 93.8% (inactive).
In the case of `c1ccc(C(NCCNC(c2ccccc2)c2ccccc2)c2ccccc2)cc1` it was 117% (inactive); in that of `C#CCN(C)CCCOc1ccc(Cl)cc1Cl`, 122% (inactive); in that of `CC(C)C[C@H](NC(=O)[C@H]1O[C@@H]1C(=O)O)C(=O)NCCCCN=C(N)N`, 115% (inactive).
In the case of `COc1ccc(/C=C/C(=O)Nc2ccccc2C(=O)O)cc1OC` it was 92.2% (inactive); in that of `C/C(=C\c1ccc(C(=O)O)cc1)c1ccc2c(c1)C(C)(C)CCC2(C)C`, 97.8% (inactive).
Take `COc1ccccc1NC(=O)Nc1nc(-c2cccnc2)nc2ccccc12`: the remaining activity is 105% (inactive).
In the case of `CN1CCc2cc(O)c(O)cc2C(c2ccccc2)C1` (stereo not given) it was 105% (inactive); in that of `Oc1ccc(C2CNCCc3c2cc(O)c(O)c3Cl)cc1` (stereo not given), 94.3% (inactive); in that of `O=c1onc2n1-c1cc(Br)ccc1OC2`, 105% (inactive).
With `NC(=O)CNCCC(c1ccccc1)c1ccccc1` the figure was 118% (inactive); with `O=c1oc(Cl)c(Cl)c2ccccc12`, 92.9% (inactive).
With `CCCC1O[C@@H]2C[C@H]3[C@@H]4CCC5=CC(=O)C=C[C@]5(C)[C@H]4[C@@H](O)C[C@]3(C)[C@]2(C(=O)CO)O1` (stereo not given in full), the remaining activity was 115% (inactive).
In the case of `NC[C@@H]1O[C@H](O[C@H]2[C@@H](O)[C@H](O[C@@H]3[C@@H](O)[C@H](N)C[C@H](N)[C@H]3O[C@H]3O[C@H](CO)[C@@H](O)[C@H](O)[C@H]3N)O[C@@H]2CO)[C@H](N)[C@@H](O)[C@@H]1O` it was 104% (inactive); in that of `O=C(O)c1cc(=O)cc(C(=O)O)[nH]1`, 122% (inactive).
With `O=Nc1ccc2oc(=O)ccc2c1` the figure was 103% (inactive); with `CC[N+](CC)(CC)CC(=O)Nc1c(C)cccc1C`, 113% (inactive); with `CC1=C(C(=O)O)N2C(=O)[C@@H](NC(=O)[C@H](N)C3=CCC=CC3)[C@H]2SC1`, 113% (inactive).
In the case of `CCCCCCCCCCCCCCC[C@H](O)[C@H](N)CO` it was 83.3% (inactive); in that of `CCC1(O)CC2CN(CCc3c([nH]c4ccccc34)[C@@](C(=O)OC)(c3cc4c(cc3OC)N(C)C3[C@]45CCN4CC=C[C@@](CC)([C@@H](OC(C)=O)[C@]3(O)C(=O)OC)[C@H]45)C2)C1` (stereo not given in full), 102% (inactive); in that of `COc1ccc2c(c1)c(CC(=O)O)c(C)n2Cc1ccc(Cl)cc1`, 99.3% (inactive).
In the case of `C[N+]1(C)[C@@H]2CC(OC(=O)[C@H](CO)c3ccccc3)C[C@H]1[C@@H]1O[C@@H]12` (stereo not given in full), the remaining activity is 112% (inactive).
With `CNCCNS(=O)(=O)c1cccc2cnccc12` the figure was 102% (inactive); with `COC(=O)C1=C(C)NC(C)=C(C(=O)OC(C)(C)CN(C)CCC(c2ccccc2)c2ccccc2)C1c1cccc([N+](=O)[O-])c1` (stereo not given), 109% (inactive).
In the case of `CCCn1c(=O)c2[nH]c(-c3ccc(S(=O)(=O)O)cc3)nc2n(CCC)c1=O` it was 111% (inactive).
With `O=c1[nH]c2cc(C(F)(F)F)ccc2n1-c1cc(C(F)(F)F)ccc1O` the figure was 112% (inactive); with `S=C(S)OC1CC2CC1C1CCCC21` (stereo not given), 94.5% (inactive).
Consider `O=C1O/C(=C/Br)CCC1c1cccc2ccccc12` (stereo not given), for which the remaining activity was 112% (inactive).
With `CC(O)C(O)[C@H]1CNc2nc(N)[nH]c(=O)c2N1` (stereo not given in full) the figure was 102% (inactive); with `Nc1nc(Nc2ccccc2)nc2c1ncn2[C@@H]1O[C@H](CO)[C@@H](O)[C@H]1O`, 106% (inactive).
